Source: PubChem BioAssay (National Center for Advancing Translational Sciences (NCATS))
RORgamma inh – ROR gamma (mouse) transcription inhibition; Drosophila S2 Gal4-RORgamma UAS-luciferase reporter, 20 h; Potency, µM (series often up to 53.6 µM), for the others: top-dose activity change, negative = inhibition, hits mostly inhibitors; hit rate 5.4% among 310,000; AID 2551; note: nearly all actives have a fitted effect of over 60% in size
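Schneider cells (Drosophila), stable Gal4 DBD–ROR gamma + UAS-luc; 1 hr cmpd preincubation; Cu2+ induction 700 uM final; 20 hr ambient; luminescence.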
TDP1 cell CPT – DT40-hTDP1 cell growth loss with CPT; chicken DT40 Tdp1-/-;hTDP1 cells + 20 nM CPT, ATP luminescence, 48 h; Potency, µM (top dose mostly 46.2 µM), inactives show at the highest dose activity change, negative = growth inhibition, usual class: inhibitors; hit rate 12% among 420,000; AID 686979; note: nearly all actives have a fitted effect of over 55% in size
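Cell growth measured by CellTiter-Glo luminescence after a minimum 48 h, 37 C compound exposure with 20 nM CPT in Tdp1-knockout DT40 cells stably expressing hTDP1, seeded 400/well; qHTS titration format.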
DT40 TDP1 no CPT – qHTS for Inhibitors of human tyrosyl-DNA phosphodiesterase 1 (TDP1): qHTS in cells in absence of CPT. AID 686978, 2013. hit rate 15% among 420,000. Potency, µM (top dose mostly 46.2 µM), without a hit: at the top dose activity change, negative = growth inhibition, most hits filed as inhibitors. DT40 Tdp1-/- hTDP1 cells, no CPT, ATP luminescence, 48 h; note: nearly all actives have a fitted effect of over 55% in size
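Luminescent ATP content (CellTiter-Glo) served as the growth readout. Knockout chicken DT40 cells expressing human TDP1 were exposed to compounds without camptothecin for a minimum 48 hr at 37 °C.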
Gal4-VP16 FLuc – inhibits Gal4-VP16 luciferase reporter, ROR gamma counter-screen; Drosophila S2 Gal4-VP16 UAS-luciferase, luminescence, 20 h; Potency, µM (series often up to 53.6 µM), for inactives: at the highest dose activity, negative = inhibition, actives largely listed as inhibitors; hit rate 3.5% among 310,000; AID 2546;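 note: Gal4-VP16 expression switched on by copper sulfate through the metallothionein promoter; nearly all actives have a fitted effect of over 50% in size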
TDP1 block – blocks human tyrosyl-DNA phosphodiesterase 1; recombinant TDP1, AlphaScreen DNA substrate cleavage; Potency, µM (top dose mostly 130 µM), for the others: top-dose activity change, negative = inhibition, actives largely listed as inhibitors; hit rate 0.28% among 350,000; AID 485290; note: nearly all actives have a fitted effect of over 40% in size
Target sequence (Q9NUW8 whole entry, looked up): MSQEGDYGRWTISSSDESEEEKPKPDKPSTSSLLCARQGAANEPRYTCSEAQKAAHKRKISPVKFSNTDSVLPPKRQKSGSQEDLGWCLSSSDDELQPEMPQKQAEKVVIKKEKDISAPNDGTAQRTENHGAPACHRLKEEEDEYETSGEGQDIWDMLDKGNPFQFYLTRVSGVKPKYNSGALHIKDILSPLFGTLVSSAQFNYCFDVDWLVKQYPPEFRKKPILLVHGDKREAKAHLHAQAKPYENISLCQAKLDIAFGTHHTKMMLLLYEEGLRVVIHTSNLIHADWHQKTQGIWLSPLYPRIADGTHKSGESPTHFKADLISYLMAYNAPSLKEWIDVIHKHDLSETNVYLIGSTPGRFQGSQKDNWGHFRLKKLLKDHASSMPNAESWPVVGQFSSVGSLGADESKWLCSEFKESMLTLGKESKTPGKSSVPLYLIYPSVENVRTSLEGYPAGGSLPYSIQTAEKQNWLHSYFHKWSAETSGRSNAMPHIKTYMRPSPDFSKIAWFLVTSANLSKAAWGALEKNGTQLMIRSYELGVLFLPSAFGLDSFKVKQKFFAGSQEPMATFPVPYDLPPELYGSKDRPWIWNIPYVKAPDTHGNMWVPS
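Enzyme-compound mixtures sat 15 min at room temperature, followed by a 5 min reaction with 15 nM final substrate and 10 min with AlphaScreen beads. Recombinant human Tdp1 was used at 1 nM final.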
* marks the source's active call; other numbers are inactive results; u = inconclusive; x = no result given; [ ] = another dose, or the depositor's remark. This is a sample that favours compounds with a hit; in the whole collection about 19% have one here. Calls come from the whole dose curve; as a rule, active = well fitted curve in the direction sought with a large enough effect; inconclusive = small, poorly fitted or top-dose-only effect, or another doubt; inactive = no such curve, though single readings can be large; an effect the other way counts as inactive or inconclusive. % is set by controls: 0 for no effect and ±100 for the full control effect; potency is the fitted concentration of half-maximal effect.

SMILES	RORgamma inh	TDP1 cell CPT	DT40 TDP1 no CPT	Gal4-VP16 FLuc	TDP1 block
COc1ccc(-c2nc(NC(C)=O)sc2-c2ccc(OC)cc2)cc1	-37.6%	0.6%	-27.4%	-16.5%	5.8%
Nc1nnc(SCC(=O)Nc2sc3c(c2C(=O)c2ccccc2)CCCC3)s1	22.4µM*	u	16.4µM*	u	-2.3%
O=C(c1ccc2ccccc2c1)N1CCN(c2ccccc2)CC1	8.8%	-13.5%	-21.2%	7.4%	2.0%
C#CCNC(=O)C[C@@H]1C[C@@]2(C(=O)OCC)CCC=C2N(Cc2ccc(Cl)cc2Cl)C1=O	x	u	23.1µM*	x	x
Cc1ccccc1C(=O)Nc1cccc(NC(=O)c2ccc(C(C)(C)C)cc2)c1	x	8.2µM*	5.8µM*	x	-0.4%[12.3 µM]
COc1cc2ccccc2cc1C(=O)NC(=S)Nc1nnn(C)n1	1µM*	23.1µM*	16.4µM*	1.12µM*	2.8%
Clc1cccc(Cl)c1C[n+]1cccc2ccccc21	x	2.06µM*	2.06µM*	x	x
CC(C)(C)c1nnc2sc(SCC(=O)c3ccc4c(c3)OCCO4)nn2c1=O	15.6%	u	u	-5.0%	4.9%
S=C(NCCc1ccccc1)N1CCC2CC1c1c(Cl)cccc12 (stereo not given)	x	u	16.4µM*	x	x
C=CC1(C)CN(Cc2ccco2)S(=O)(=O)c2c(F)cccc2O1 (stereo not given)	x	18.4µM*	u	x	x
O=C(O)COc1ccc(/C=N/Nc2nc(Nc3ccccc3)nc(N3CCCCC3)n2)cc1	u	u	u	u	2.6%
O=C1c2ccccc2-c2cc(Br)ccc2NC1O (stereo not given)	x	-20.0%	u	x	x
CN1CCc2c(sc3nc(SCC(N)=O)n(-c4ccc(Cl)cc4)c(=O)c23)C1	9.5%	u	23.1µM*	0.1%	x
Cc1cc(-c2nnc(CCC(=O)NCc3ccc(F)c(F)c3)o2)no1	-1.2%	7.9%	7.6%	2.1%	2.8%
Cc1ccc(CNC(=S)NC2CCC(C(C)(C)C)CC2)cc1 (stereo not given)	2.82µM*	u	23.1µM*	5.01µM*	5.9%
O=c1c2nnn(-c3ccccc3)c2ncn1C/C=C/c1ccccc1	-10.1%	-25.1%	25.9µM*	25.4%	x
COc1ccccc1C(=O)NC(=S)Nc1cc(C(=O)O)ccc1C	-14.5%	4.7%	-16.2%	20.5%	-5.3%
C[C@H](CO)N1C[C@H](C)[C@@H](CN(C)C(=O)NC2CCCCC2)Oc2c(NC(=O)CCC(F)(F)F)cccc2C1=O	x	u	-19.9%	x	0.4%
COc1ccc(/C=C/C(=O)c2ccncc2)c2ccccc12	u	23.1µM*	16.4µM*	u	5.4%
Cc1ccc(C2(O)C(=O)c3ccccc3C2=O)c(O)c1C	22.5%	u	u	6.1%	50.1µM*
Cc1ccc2nc(N/N=C/c3ccccc3C#N)nc(-c3ccccc3)c2c1	11.2µM*	u	23.1µM*	u	-3.9%
CCc1nnc2c(NCCc3ccc(OC)c(OC)c3)nc3ccccc3n12	9.9%	u	16.4µM*	2.3%	2.5%
CCOC(=O)C1(CCc2ccccc2)CCN(C(=O)c2occc2C)CC1	26.9%	u	14.6µM*	-14.8%	2.7%
Cc1nn(CCC#N)c(N)c1C1(O)C(=O)Nc2c(Cl)cc(Cl)cc21 (stereo not given)	u	16.4µM*	3.66µM*	-6.8%	-2.9%
O=C(Nc1cnn(Cc2ccc(F)cc2)c1)c1noc2c1CCCC2	u	-6.3%	u	24.4%[10 µM]	7.9%
O=C(O)CS(=O)(=O)c1ccc(C(F)(F)F)cn1	-1.3%	4.3%	1.3%	-4.9%	0.0%
CCCCC(=O)N/N=C/c1ccc(-c2ccc([N+](=O)[O-])cc2)o1	u	u	16.4µM*	10.4%	0.0%
Cc1cccc(CNS(=O)(=O)c2ccc(-c3coc(C)n3)cc2)c1	x	-25.1%	u	x	4.4%
C=CCn1c(NCCOC)nc2c1c(=O)n(C)c(=O)n2C	2.2%	-3.5%	-17.7%	0.2%	0.0%
CC(C)CC(=O)Nc1ccc2nc(SCC(=O)N3CCOCC3)sc2c1	x	-7.8%	u	x	-0.5%
